# Data from article PMC10163288.
# These entries were drawn from the full list. How many sequences the whole screen found active is unknown. Values without a mark were called inactive.
# B1: il10ra_site1_sap_40_mot_HHH_b1_00102_af2_000000216_0001_43_57_H_._HHH_b1_07360_0001_0000500039_0000002_0_0001_af2pred_0001 (protein)
# chain: SSSSSDEEELEEEAKRLMEELEKHGDPELFTRLAELAKLLAELGNPLFEEVAELLARLQSSSSSS
# B2: il10ra_site1_sap_25_mot_HHH_b2_05540_000000178_0001_1_18_H_._ems_p1-15H-GBL-16H-GABBL-16H_0381_0001_0001_0001_0001_0000500025_0000002_0_0001 (protein)
# chain: SSSSSDMEELYRRIAELLRRLREVSPEEREELLREAKELAEELNNEYLKRAIEHMARAVNSSSSS
# B3: il10ra_site1_sap_27_mot_HHH_b2_02537_000000065_0001_1_20_H_._HHH_b2_03111_af2_0001_0000200010_0000001_0_0001 (protein)
# chain: SSSSSAAEELKEIIEELLRLQREGDEEEFEKLIEEAERELKEKGDQLSLRIIEYILRLFHSSSSS
# B4: il10ra_site1_normal_mot_HHH_b1_02062_000000185_0001_1_20_H_._HHH_b1_02799_af2_0001_0000300032_0000001_0 (protein)
# chain: SSSSDELLQEVYELSREAAELDSDGDKEEAEKILEEAEEIAKELGNELFLFQVEYMLRLLKSSSS
# B5: il10ra_site1_normal_mot_8756ee2cf497b5429c717dfc0c0bcfd6_0001_000000186_0001_1_13_H_._HHH_b2_02097_0001_0000100006_0000001_0 (protein)
# chain: SSSSDLEEAIELVRRVVELLHEGNVEEARELVEEAEKVVEEAGNDVLRWQLEYLKRLLERDSSSS
# B6: il10ra_site1_normal_mot_HHH_b2_02053_af2_000000006_0001_3_19_H_._HHH_b1_07461_0001_0000100009_0000001_0_af2pred_0001 (protein)
# chain: SSSSSASEEVRKLLREALELLDKGNPEEAEELVEEAVRIAEENNNPVLLFVAEFLLKDIRGSSSS
# B7: il10ra_site1_normal_mot_HHH_b2_00837_af2_000000287_0001_40_54_H_._HHH_b2_01069_af2_0001_0000200019_0000002_0 (protein)
# chain: SSSSDEEERIKKLIEEVEELLEEGDPEEALELLFEATHFALELGNAELLREIWELVRSLKSSSSS
# B8: il10ra_site1_normal_mot_HHH_b2_02386_000000054_0001_1_20_H_._HHH_b2_05043_0001_0000400073_0000003_0 (protein)
# chain: SSSSTDESYELLREAIEEVIRLYKEGNPEEAEKVVEEVARRLEELGNPLAARQLENLLRLLSSSS
# B9: il10ra_site1_normal_mot_HHH_b1_04771_000000013_0001_40_56_H_._HHH_b2_04957_af2_0001_0000100002_0000001_1 (protein)
# chain: SSSSSEEVEEAVELSTKAFRLALRGNDEEAEEVLKEALKIAEEGNDPRIREVVEDLLQALSSSSS
# B10: il10ra_site1_normal_mot_HHH_b1_01879_000000050_0001_1_18_H_._HHH_b1_00727_af2_0001_0000600044_0000002_0_af2pred_0001 (protein)
# chain: SSSSSEEVLRLLLEALKLIRRGDLEEAEEVLKEMERLAEELNDEQARRAVEVLKRLLEELGSSSS
# B11: il10ra_site1_sap_19_mot_HHH_b2_00335_000000038_0001_43_57_H_._HHH_b1_03234_0001_0000400063_0000002_0_0001 (protein)
# chain: SSSSEAVKRVAELLREASKLQNDGNPEEAERVAEEALEVAEEGNNPLLEWQARFLLHRIRNSSSS
# B12: il10ra_site1_normal_mot_HHH_b1_02708_af2_000000019_0001_23_39_H_._e0a7e7c149437fae01dc270677924e9f_0001_1_0001_0000100001_0000001_0 (protein)
# chain: SLEEEVTELVRELGLPPMVESAVRSFVLAKELGDEEYLKIAEHFLEAQARRDPNVEEVLRFLRER
# B13: il10ra_site1_normal_mot_HHH_b2_04646_000000019_0001_1_20_H_._HHH_b2_05789_af2_0001_0000400029_0000001_0 (protein)
# chain: SSSSSDEEEAREEAERLLEEAEQIEDRHEVARLLYRASRLAAEGQDDELARRLVKLFARLSSSSS
# B14: il10ra_site1_normal_mot_HHH_b2_00475_000000107_0001_44_57_H_._HHH_b2_01638_af2_0001_0000900052_0000002_0 (protein)
# chain: SSSSEAEQRVAELLFRALRLLYEGNPEEAKEVVEEARRLAEENNDEELEEYVRILKHFIESHSSS
# B15: il10ra_site1_normal_mot_8756ee2cf497b5429c717dfc0c0bcfd6_0001_000000186_0001_1_13_H_._HHH_b2_00335_af2_0001_0000300021_0000001_0_af2pred_0001 (protein)
# chain: SSSSSDRLRELLELLRRIIELSRDGDPEEARKLIEEAQELAEELNDEVAKAILEFLEEHVNSSSS
# B16: il10ra_site1_normal_mot_HHH_b1_00999_000000080_0001_41_55_H_._HHH_b1_02031_af2_0001_0000100001_0000001_0 (protein)
# chain: SSSSSDEEEEEVERLLEEAEKIPDPRERNEILLEALHIALELGDEELLQLVWKVVKELGSSSSSS
# B17: il10ra_site1_normal_mot_HHH_b1_05326_000000242_0001_1_20_H_._HHH_b1_05311_0001_0000100004_0000001_0 (protein)
# chain: SSSSSSDEALELSRRAFKAALHGNPEEARELLEEALELAEERGDERLARIIQDLLKVLSSSSSSS
# B18: il10ra_site1_sap_12_mot_HHH_b1_06789_af2_000000041_0001_1_20_H_._HHH_b2_05839_af2_0001_0000300031_0000002_0_0001 (protein)
# chain: SSSSSDEEEIEELLREIKELLENNDRERALELIQEALRVIFQHSDEEALRELFELVRKLGSSSSS
# B19: il10ra_site1_sap_22_mot_HHH_b2_03220_af2_000000223_0001_23_40_H_._HHH_b1_01542_0001_0000500044_0000001_0_0001_af2pred_0001 (protein)
# chain: SSSSSEEEVEELERRIEELLEEGNRHEAAALILRLFALAHELRDPEVEEEARRLAQLAANSSSSS
# B20: il10ra_site1_normal_mot_HHH_b2_06857_af2_000000179_0001_42_54_H_._HHH_b1_05676_af2_0001_0000100011_0000001_0 (protein)
# chain: SSSSDETEEVVELLRRAAELHSDGDHEEARRLLEEAQELAEELGNELLRYQIEFAERSLDSSSSS
# B21: il10ra_site1_sap_25_mot_HHH_b1_01879_000000050_0001_1_18_H_._HHH_b1_08444_0001_0000100004_0000001_0_0001 (protein)
# chain: SSSSSTQELYELSRKAMELLRNGNPEEAEKLLEEALELAEEEGNWAAIVALRYILRAIRRSSSSS
# B22: il10ra_site1_sap_17_mot_HEEHE_1605_000000211_0001_40_56_H_._9e622f7d73aa0ff91040b48e8c7f7504_0001_1_af2_0001_0000600013_0000002_0_0001 (protein)
# chain: SSSSSDANHEALELVLEAMHAMLRGDREEAERLLEEALELAREGNNERLAKQIEILLENASSSSS
# B23: il10ra_site1_normal_mot_HHH_b1_04065_000000255_0001_41_56_H_._HHH_b1_07236_0001_0000100003_0000001_1 (protein)
# chain: SSSSDEEYRREVEELLEEAEQIEDPHERAEVLARALRRAYEGRDPELFRLVDRVAIELYFSSSSS
# B24: il10ra_site1_sap_21_mot_HHH_b2_06979_000000158_0001_42_57_H_._HHH_b1_00540_af2_0001_0000100003_0000001_0_0001 (protein)
# chain: SSSTLTERIYKLSEKALELLKQGDTEEAEEVVEEAIELAEEAGSRVLAHVLEFLLEAIKRRSSSS
# B25: il10ra_site1_normal_mot_HHH_b2_06090_af2_000000001_0001_1_19_H_._HHH_b1_07022_0001_0000500035_0000001_0 (protein)
# chain: SSSSSQEVAELIIEAFRLLLRGDEEEVERLLEELKELAEELNDPALRRLVEILEEAIKAASSSSS
# B26: il10ra_site1_sap_19_mot_HHH_b2_07521_000000141_0001_20_37_H_._HHH_b1_07537_af2_0001_0000400008_0000001_0_0001 (protein)
# chain: SSSSSDEERLEELLEELKELLEEGDRERFLRVALEVLRLAFQSSDEEALQAVWRLVKKWGSSSSS
# B27: il10ra_site1_normal_mot_HHH_b1_03094_000000294_0001_1_20_H_._HHH_b1_05478_af2_0001_0000100005_0000001_0 (protein)
# chain: SSSSDEENQEALELSLEALRLALRGDPEKAREVLEEAFELAERANNERLLRIIEELLEALHSSSS
# B28: il10ra_site1_normal_mot_HHH_b1_06789_af2_000000041_0001_1_20_H_._HHH_b1_02788_0001_0000100006_0000001_0 (protein)
# chain: SSSSDLEEEIEEAIEEARENGDELIVQILEILLRQIRRDGSPNARWLVRQVIKALKNLLENSSSS
# B29: il10ra_site1_sap_24_mot_HHH_b2_06857_af2_000000179_0001_42_54_H_._HHH_b1_04179_af2_0001_0000200006_0000001_1_0001 (protein)
# chain: SSSSSDATRELYRLSKEAAELLAEGNPEEAQRVAEEAFELAEEAGNRVLLHAIEHLLRDISSSSS
# B30: il10ra_site1_normal_mot_HHH_b2_07521_000000141_0001_20_37_H_._HHH_b1_01332_0001_0000100002_0000001_0_af2pred_0001 (protein)
# chain: SSSSDEEEKRLRLALRLARFLIEQGDEEAARKLLEWIRELAKRANDEEALEEAQRLLEEVGSSSS
# B31: il10ra_site1_normal_mot_HHH_b1_01879_000000050_0001_1_18_H_._HHH_b1_04021_0001_0000200009_0000001_0_af2pred_dldesign_0_af2pred (protein)
# chain: SSSSSELDALLAALEAAVAAGDEAAVRELSVRVSRLALEANNKEVLKKVFDLMVDFYKKLSSSSS
# B32: il10ra_site1_sap_20_mot_HHH_b1_05126_000000053_0001_38_52_H_._HHH_b2_05116_af2_0001_0000900047_0000001_0_0001 (protein)
# chain: SSDEREELKEEVEEEVEKAVENKDPELVKEIIAKALMEAARLRDDQLSMAIIRIYARANQLLQSS
# B33: il10ra_site1_normal_mot_HHH_b2_08144_af2_000000046_0001_38_52_H_._HHH_b1_00696_0001_0000600035_0000001_0 (protein)
# chain: SSSSTEEIQRIMELLRRAAELLNEGNPEEAEKLIEEAEELVKEANDPLLEIQLRFLERDINSSSS
# B34: il10ra_site1_sap_23_mot_HHH_b1_01233_000000085_0001_1_18_H_._HHH_b1_01214_0001_0000100002_0000001_0_0001 (protein)
# chain: SSSSDEEHIEELARAVERQLEQLSKYDPRLLERLAEAARKALELWDEELAREIEELAKELLSSSS
# B35: il10ra_site1_normal_mot_HHH_b2_00984_000000042_0001_1_20_H_._HHH_b2_02613_af2_0001_0000700025_0000001_0 (protein)
# chain: SSSSSTEEEIEELIKKAEEAAENGDPRKAFELLAEASRYALELGDAELLQEIWELIKKLNSSSSS
# B36: il10ra_site1_sap_23_mot_HHH_b1_03574_000000194_0001_1_18_H_._HHH_b1_05868_0001_0000200012_0000002_0_0001 (protein)
# chain: SSSSSDRDELYELIEEALELLARGNPEEAERVLEEARELAEELGNRVFLVVIRFLLKDIKSSSSS
# B37: il10ra_site1_normal_mot_HHH_b1_05056_000000217_0001_1_20_H_._HHH_b2_04285_0001_0000100002_0000001_0 (protein)
# chain: SSSSDLEEEIERLEEELREARERGDKELALQLLLRLLRLAYETRDEELLRELWEIVRKLFSSSSS
# Biological target: il10ra, Q13651
# Sequence (Q13651 whole entry): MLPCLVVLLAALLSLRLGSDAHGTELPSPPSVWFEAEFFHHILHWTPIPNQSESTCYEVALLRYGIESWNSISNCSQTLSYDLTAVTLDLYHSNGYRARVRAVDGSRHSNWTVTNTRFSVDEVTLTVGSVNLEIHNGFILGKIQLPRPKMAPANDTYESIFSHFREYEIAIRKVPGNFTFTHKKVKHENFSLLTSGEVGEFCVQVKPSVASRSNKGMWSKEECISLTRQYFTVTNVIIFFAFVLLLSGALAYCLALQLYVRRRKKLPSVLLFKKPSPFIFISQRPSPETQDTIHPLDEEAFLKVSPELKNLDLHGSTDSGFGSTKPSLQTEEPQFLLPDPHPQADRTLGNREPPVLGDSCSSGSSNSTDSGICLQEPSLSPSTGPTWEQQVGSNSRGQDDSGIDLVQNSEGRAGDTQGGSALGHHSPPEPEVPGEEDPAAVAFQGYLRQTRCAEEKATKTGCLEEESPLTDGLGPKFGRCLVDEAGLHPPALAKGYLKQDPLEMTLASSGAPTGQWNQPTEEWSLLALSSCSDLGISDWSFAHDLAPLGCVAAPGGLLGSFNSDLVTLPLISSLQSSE
# Assay: yeast display titration
row,Binder,apparent Kd
1,B1,no binding seen
2,B2,no binding seen
3,B3,no binding seen
4,B4,no binding seen
5,B5,no binding seen
6,B6,no binding seen
7,B7,no binding seen
8,B8,no binding seen
9,B9,no binding seen
10,B10,no binding seen
11,B11,no binding seen
12,B12,no binding seen
13,B13,no binding seen
14,B14,no binding seen
15,B15,no binding seen
16,B16,no binding seen
17,B17,no binding seen
18,B18,no binding seen
19,B19,no binding seen

row,Binder,apparent Kd
1,B20,no binding seen
2,B21,no binding seen
3,B22,no binding seen
4,B23,no binding seen
5,B24,no binding seen
6,B25,no binding seen
7,B26,no binding seen
8,B27,no binding seen
9,B28,no binding seen
10,B29,no binding seen
11,B30,no binding seen
12,B31,no binding seen
13,B32,no binding seen
14,B33,no binding seen
15,B34,no binding seen
16,B35,no binding seen
17,B36,no binding seen
18,B37,no binding seen
